# PubChem BioAssay AID743279 (National Center for Advancing Translational Sciences (NCATS), 2014)
# Among all 360,000 compounds or so, about 17,000 (4.7%) were called active. Another 5% or so got no clear call; they are omitted. The sample holds actives, similar compounds and a random draw of the others, so the mix is not that of the screen. Cut-off read from the data, not from the text of the source: active = activity change below about -50%; inconclusive = mostly about -30% to -49%; inactive = weaker than that.
# Experiment: qHTS for Inhibitors of Inflammasome Signaling: IL-1-beta AlphaLISA Primary Screen
# Details: THP-1 LPS/ATP IL-1B secretion, 16 h; at 57.5 µM, active compounds read low
# Procedure, shortened: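 THP-1 cells pretreated 1 hr with compounds (up to 57.5 uM final), then stimulated with LPS (250 ng/mL final) plus ATP (1.25 mM final); secreted IL-1B measured by AlphaLISA after 16 hr, decreased signal indicating inhibition.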
# % is set by controls: 0 for no effect and ±100 for the full control effect.
row,SMILES,activity change
1,CCOC(=O)[C@]12CCCC=C1N(Cc1ccc3c(c1)OCO3)C(=O)[C@H](CC(=O)NCc1cccs1)C2,0% (inactive)
2,CN(CC(=O)NC1CCN(Cc2ccccc2)CC1)S(=O)(=O)c1ccc(Cl)s1,-53.7% (active)
3,COC(=O)[C@]12CCCCC=C1N(CCC1=CCCCC1)C(=O)[C@H](CC(=O)NCC1CCCCC1)C2,-28.6% (inactive)
4,O=C(CC(c1ccccc1)c1ccccc1)NCC(O)c1ccc([N+](=O)[O-])cc1 (configuration not stated),-69.4% (active)
5,Cc1[nH]c2ccccc2c1C(=O)C(=O)NCc1nnnn1-c1cccc(F)c1,10.9% (inactive)
6,Cc1cc(Nc2ccc(C(=O)N3CCCCC3)cc2)c2cccc(C)c2n1,-2.62% (inactive)
7,Cc1nn(-c2ncc(C(F)(F)F)cc2Cl)c(=O)n1-c1ccccc1,24.1% (inactive)
8,COCc1ccc(C(=O)N2CCc3c([nH]c4ccccc34)C2c2ccccn2)s1 (configuration not stated),-55.4% (active)
9,COc1ccc(NC(=S)Nc2ccc(S(N)(=O)=O)cc2)c(C)c1,-12.2% (inactive)
10,O=C1CSC(=S)N1c1ccc(Cl)c(Cl)c1,7.49% (inactive)
11,CC1(C)C=Cc2c(ccc3c2OC[C@@H](c2ccc(O)cc2O)C3)O1,-13.2% (inactive)
12,Cc1nnc(NC(=O)Nc2ccc(Cl)c(Cl)c2)s1,-94% (active)
13,CCN(CC)CCCNC(=O)c1cc(-c2cccc(Cl)c2)on1,-5.59% (inactive)
14,COc1ccccc1CC1(C)C(=O)Nc2ccc(OC(F)(F)F)cc21 (configuration not stated),4.75% (inactive)
15,CC1(C(=O)Nc2ccccc2Br)CCN1C(=O)CC1CC1 (configuration not stated),13.2% (inactive)
16,CCN(CC)c1ccc(C(=O)N/N=C(\C)c2cccc(OC)c2)cc1,96.6% (inactive)
17,Cc1ccc(CS(=O)(=O)c2ncc(Cl)c(C(=O)Nc3nnc(C)s3)n2)cc1,-57.1% (active)
18,CC(C)C[C@H]1CN([C@@H](Cc2ccccc2)CN2CCC[C@@H]2CN2C(=O)C(=O)NC[C@@H]2Cc2ccc(O)cc2)C(=O)C(=O)N1CCc1ccccc1,0% (inactive)
19,Cn1c(=N)n(CC(O)c2cccs2)c2ccccc21 (configuration not stated),0% (inactive)
20,CS(=O)(=O)N1CCc2nc(-c3ccccc3)sc2C1,54.3% (inactive)
21,O=C(CSc1nc2cccc(F)c2c(=O)n1-c1ccccc1)Nc1ccc2c(c1)CCC2,0% (inactive)
22,Cc1ccc(S(=O)(=O)CC(=O)NC(C)c2ccccc2)cc1 (configuration not stated),0.147% (inactive)
